Bioassay records deposited in PubChem BioAssay by National Center for Advancing Translational Sciences (NCATS).
DT40 TDP1 CPT: growth inhibition of DT40 Tdp1-/-;hTDP1 cells with camptothecin (screen for TDP1 inhibitors). 12% of 420,000 active. chicken DT40 Tdp1-/-;hTDP1 cells + 20 nM CPT, ATP luminescence, 48 h. Potency, µM (series often up to 46.2 µM), for the others: at the top dose activity change, negative = growth inhibition, most hits filed as inhibitors; note: potency is the fitted concentration of half-maximal effect; nearly all actives have a fitted effect of over 55% in size
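Chicken DT40 Tdp1-/- cells complemented with human TDP1, 400 cells/well, exposed to compounds plus 20 nM camptothecin for at least 48 h at 37 C; viability read as ATP content by CellTiter-Glo luminescence.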
IL-1B inflam inh: inflammasome signaling inhibition, IL-1 beta readout. THP-1 LPS/ATP IL-1B secretion, AlphaLISA, 16 h; hits give low values. activity change, % at 57.5 µM. 4.7% of 360,000 active. AID 743279; in the data active = activity change below about -50%; inconclusive = mostly about -30% to -49%
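THP-1 cells pretreated 1 hr with compounds (up to 57.5 uM final), then stimulated with LPS (250 ng/mL final) plus ATP (1.25 mM final); secreted IL-1B measured by AlphaLISA after 16 hr, decreased signal indicating inhibition.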
TDP1 cell noCPT: qHTS for Inhibitors of human tyrosyl-DNA phosphodiesterase 1 (TDP1): qHTS in cells in absence of CPT; DT40 Tdp1-/- hTDP1 cells, no CPT, ATP luminescence, 48 h; Potency, µM (titrated, usually from 46.2 µM), inactives show at the highest dose activity change, negative = growth inhibition, usual class: inhibitors; 15% of 420,000 active; AID 686978, 2013; note: potency is the fitted concentration of half-maximal effect; nearly all actives have a fitted effect of over 55% in size
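A cellular qHTS used chicken DT40 cells lacking endogenous Tdp1 but carrying stably transfected human TDP1. Compounds were applied without camptothecin, and cell growth kinetics were judged by ATP-dependent luminescence after ≥48 hr.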
ELG1 DNA repair: ELG1-dependent DNA repair inhibition; HEK293T ELG1-luciferase reporter, luminescence, 16 h; DNA damage induced by 5-fluorouridine; Potency, µM (series often up to 46.1 µM), for inactives: at the top dose activity change, negative = inhibition, actives largely listed as inhibitors; 2.3% of 330,000 active; AID 504467; note: potency is the fitted concentration of half-maximal effect; nearly all actives have a fitted effect of over 55% in size
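Cells (2,000 per well) received 5-fluorouridine plus test compound or DMSO and were incubated 16 hr at 37 °C, 5% CO2. Luciferase activity was read by luminescence 30 min after ONE-Glo addition; signal suppression marked inhibition of damage-induced ELG1 function.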
HT1080NT lethal: kills 2HG-producing HT-1080-NT fibrosarcoma cells; 1.6% of 360,000 active; AID 686970; Potency, µM (series often up to 46.1 µM), inactives show at the highest dose activity, negative = less viability, actives largely listed as cytotoxic; HT-1080-NT fibrosarcoma viability, CellTiter-Glo ATP luminescence, 48 h;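 note: NT is the 2HG producing partner of a matched IDH1 knockdown line; potency is the fitted concentration of half-maximal effect; 0% = DMSO-treated cells and -100% = media-only wells without cells; nearly all actives have a fitted effect of over 55% in size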
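Viability of the 2HG-overproducing fibrosarcoma line after 48 hours of compound exposure at 37 degrees C was determined by luminescence with CellTiter-Glo, and concentration-effect curves were then fitted and categorized.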
HT1080 IDH1KD tx: HT-1080 IDH1 knockdown cell toxicity (counter line); HT-1080 IDH1 knockdown viability, ATP luminescence, 48 h; Potency, µM (highest dose often 46.1 µM), for the others: at the highest dose activity, negative = toxicity, most hits filed as cytotoxic; 2% of 360,000 active; AID 686971;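 note: potency is the fitted concentration of half-maximal effect; 0% = DMSO wells and -100% = cell-free medium wells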
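Assay cells: HT-1080 with IDH1 knockdown, 750 per well, RPMI/5% FBS. Exposure: 48 h at 37 °C following 2 h pre-incubation. Read: CellTiter-Glo luminescence; fitted concentration-response, curve class assigned.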
* marks the source's active call; other numbers are inactive results. Hits are enriched below; roughly 19% of the tested compounds scored in any of these assays. Unless noted, calls come from the whole dose curve; as a rule, active = well fitted curve in the direction sought with a large enough effect; inconclusive = small, poorly fitted or top-dose-only effect, or another doubt; inactive = no such curve, though single readings can be large; an effect the other way counts as inactive or inconclusive. Unless noted, % is set by controls: 0 for no effect and ±100 for the full control effect.

Results for CNS(=O)(=O)c1cc(NC(C)=O)c(C)cc1C ?
DT40 TDP1 CPT: -16%; IL-1B inflam inh: 4; TDP1 cell noCPT: -11%; ELG1 DNA repair: 13%; HT1080NT lethal: -1%; HT1080 IDH1KD tx: 2%

Results for COC(=O)[C@]12CCCCC=C1N(Cc1ccccc1)C(=O)[C@H](CC(=O)NCCCCc1ccccc1)C2 ?
DT40 TDP1 CPT: 23µM*; IL-1B inflam inh: -20; TDP1 cell noCPT: inconclusive; HT1080NT lethal: inconclusive; HT1080 IDH1KD tx: inconclusive

What do the screens show for `CCc1c(C)c2cc3c(c(C)c2oc1=O)OCN(CCc1ccccc1F)C3`?
DT40 TDP1 CPT: 13µM*; TDP1 cell noCPT: 16µM*

Results for O=c1c2ccccc2n(Cc2c(F)cccc2Cl)c(=O)n1CCc1ccccc1 ?
DT40 TDP1 CPT: -17%; TDP1 cell noCPT: -23%

What do the screens show for `Cc1cc(C)n(CC(=O)N2CCCC(N3CCN(c4cccc(C(F)(F)F)c4)CC3)C2)n1` (centres undefined)?
DT40 TDP1 CPT: inconclusive; IL-1B inflam inh: -10; TDP1 cell noCPT: inconclusive; ELG1 DNA repair: -9%; HT1080NT lethal: 0%; HT1080 IDH1KD tx: -2%

What do the screens show for `O=C(COC(=O)C1CCN(S(=O)(=O)c2ccc3c(c2)OCCO3)CC1)Nc1cccc2ccccc12`?
DT40 TDP1 CPT: -23%; IL-1B inflam inh: 11; TDP1 cell noCPT: -29%; ELG1 DNA repair: 12%; HT1080NT lethal: 11%; HT1080 IDH1KD tx: 8%

How did CC1(C)CC(=O)C2=C(C1)Nc1[nH]n(-c3ccccc3)c(=O)c1C2c1ccc2c(c1)OCO2 (centres undefined) do in these assays?
DT40 TDP1 CPT: 7.3µM*; IL-1B inflam inh: -7; TDP1 cell noCPT: 5.2µM*; ELG1 DNA repair: 16%; HT1080NT lethal: 0%; HT1080 IDH1KD tx: -17%

What do the screens show for `CC1CCC(NC(=O)CN2C(=O)C3CC=CCC3C2=O)CC1` (centres undefined)?
DT40 TDP1 CPT: -10%; IL-1B inflam inh: -2; TDP1 cell noCPT: 5.8µM*; ELG1 DNA repair: 24%; HT1080NT lethal: -3%; HT1080 IDH1KD tx: 2%

Results for Cc1ccc(C(=O)N[C@H](C(=O)OCc2nnc(-c3ccccc3)o2)C(C)C)cc1 ?
DT40 TDP1 CPT: -32%; IL-1B inflam inh: 19; TDP1 cell noCPT: -19%; ELG1 DNA repair: 18%; HT1080NT lethal: -5%; HT1080 IDH1KD tx: -4%

How did Cn1c(=O)c2c(nc(N3CCOCC3)n2Cc2c(F)cccc2Cl)n(C)c1=O do in these assays?
DT40 TDP1 CPT: 21µM*; IL-1B inflam inh: 6; TDP1 cell noCPT: 23µM*; ELG1 DNA repair: -10%; HT1080NT lethal: 6%; HT1080 IDH1KD tx: 14%

What do the screens show for `O=C(Nc1ccccc1)[C@@H]1CC=C[C@@H]2CCN(C3CCCCC3)C(=O)[C@@H]21`?
DT40 TDP1 CPT: inconclusive; IL-1B inflam inh: -13; TDP1 cell noCPT: inconclusive; HT1080NT lethal: 13%; HT1080 IDH1KD tx: 10%

What do the screens show for `C=CCSCC(N)C(=O)O` (centres undefined)?
DT40 TDP1 CPT: -2%; TDP1 cell noCPT: 5%

What do the screens show for `COc1cc2nc(N3CCCN(C)CC3)nc(NC3CCN(C)CC3)c2cc1OC`?
DT40 TDP1 CPT: 13µM*; TDP1 cell noCPT: 18µM*; HT1080NT lethal: -9%; HT1080 IDH1KD tx: -11%

Results for N[C@H](C(=O)O)c1ccc(O)cc1 ?
DT40 TDP1 CPT: 0%; TDP1 cell noCPT: -9%

How did COc1cccc(/C=N/n2c(C3CCCCC3)n[nH]c2=S)c1OC do in these assays?
DT40 TDP1 CPT: inconclusive; IL-1B inflam inh: 0; TDP1 cell noCPT: -22%; ELG1 DNA repair: inconclusive; HT1080NT lethal: 9%; HT1080 IDH1KD tx: 2%

Results for CCN1CCN(c2ccc(S(=O)(=O)N3CCCCC3)cc2NC(=O)c2sccc2C)CC1 ?
DT40 TDP1 CPT: inconclusive; IL-1B inflam inh: -26; TDP1 cell noCPT: 23µM*; ELG1 DNA repair: -1%; HT1080NT lethal: 0%; HT1080 IDH1KD tx: -3%

What do the screens show for `Cc1cc2ncn(S(=O)(=O)c3ccc(S(=O)(=O)N4CCOCC4)cc3)c2cc1C`?
DT40 TDP1 CPT: inconclusive; IL-1B inflam inh: 12; TDP1 cell noCPT: -28%; ELG1 DNA repair: -4%; HT1080NT lethal: 19%; HT1080 IDH1KD tx: 13%

Results for CC(C)(C)NC(=O)c1ccc(Sc2ccccc2)c([N+](=O)[O-])c1 ?
DT40 TDP1 CPT: inconclusive; IL-1B inflam inh: 5; TDP1 cell noCPT: 8.2µM*; ELG1 DNA repair: -8%; HT1080NT lethal: -19%; HT1080 IDH1KD tx: -9%

What do the screens show for `Cc1ccc(S(=O)(=O)/N=C2/C=C(Sc3ncn[nH]3)C(=O)c3ccccc32)c(C)c1`?
ELG1 DNA repair: 21µM*

What do the screens show for `CC(Cc1cccs1)NC(=O)CCCn1nnnc1CN1CCOCC1` (centres undefined)?
DT40 TDP1 CPT: 7%; IL-1B inflam inh: 8; TDP1 cell noCPT: 0%; ELG1 DNA repair: -13%; HT1080NT lethal: 1%; HT1080 IDH1KD tx: 2%

What do the screens show for `COc1ccc(NS(=O)(=O)c2c(C(=O)N3CCCCCC3)c(C)n(C)c2C)cc1`?
DT40 TDP1 CPT: inconclusive; IL-1B inflam inh: inconclusive; TDP1 cell noCPT: 4%; ELG1 DNA repair: 17%; HT1080NT lethal: 1%; HT1080 IDH1KD tx: -9%

Results for Cc1nc2ccc(NS(=O)(=O)c3c(F)cc(F)cc3Br)cc2s1 ?
DT40 TDP1 CPT: inconclusive; IL-1B inflam inh: 27; TDP1 cell noCPT: 6.5µM*; ELG1 DNA repair: -11%; HT1080NT lethal: 0%; HT1080 IDH1KD tx: -21%

Results for Cc1cc(C)c(S(=O)(=O)Nc2cc(Cl)c3oc4c(c3c2)C(=O)CCC4)cc1C ?
DT40 TDP1 CPT: -14%; TDP1 cell noCPT: -11%

How did Cc1ccc(CC2(c3ccccc3)NC(=O)NC2=O)cc1 (centres undefined) do in these assays?
DT40 TDP1 CPT: -10%; IL-1B inflam inh: 16; TDP1 cell noCPT: inconclusive; HT1080NT lethal: -5%; HT1080 IDH1KD tx: -2%

What do the screens show for `CCOc1ccc(CNC(=O)c2ccc3c(c2)sc2nc(-c4ccc(OC)cc4)cn23)cc1`?
DT40 TDP1 CPT: -3%; TDP1 cell noCPT: -18%
